Measurements as given in PubChem BioAssay (NCI).
The panel holds about 83,000 compounds, 20% with a hit somewhere; the sample as a whole holds those more often.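 The endpoint reported here, percent growth, reads 100 for growth as untreated, 0 for no net growth and -100 for all cells dead.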 Unmarked numbers belong to inactive results. Activity calls are given as the source filed them. How the source made its calls: active means growth percent below 10; inactive means the rest.

How the values were obtained:
Experiment in all cases: NCI-60 one-dose screen, 48 h (100 = growth as untreated, 0 = no growth, -100 = all killed)
Settings in all cases: 10 µM unless noted
NCI-H23 lung = system: NCI-H23 lung
NCI-H226 lung = system: NCI-H226 lung
NCI-H322M lung = system: NCI-H322M lung
HOP-62 NSCLC = system: HOP-62 NSCLC
NCI-H460 lung = system: NCI-H460 lung
HOP-92 NSCLC = system: HOP-92 NSCLC
NCI-H522 lung = system: NCI-H522 lung
A549/ATCC NSCLC = system: A549/ATCC NSCLC
786-0 renal = system: 786-0 renal
COLO 205 colon = system: COLO 205 colon
DU-145 prostate = system: DU-145 prostate
K-562 leukemia = system: K-562 leukemia
MALME-3M melanoma = system: MALME-3M melanoma
MDA-MB-231 breast = system: MDA-MB-231 breast
RXF 393 renal = system: RXF 393 renal
SF-268 CNS = system: SF-268 CNS
SF-295 CNS = system: SF-295 CNS
SF-539 CNS = system: SF-539 CNS
UACC-257 melanoma = system: UACC-257 melanoma
M14 melanoma = system: M14 melanoma

Row | SMILES | growth (NCI-H23 lung) [%] | growth (NCI-H226 lung) | growth (NCI-H322M lung) | growth (HOP-62 NSCLC) | growth (NCI-H460 lung) | growth (HOP-92 NSCLC) | growth (NCI-H522 lung) | growth (A549/ATCC NSCLC) | growth (786-0 renal) | growth (COLO 205 colon) | growth (DU-145 prostate) [%] | growth (K-562 leukemia) | growth (MALME-3M melanoma) | growth (MDA-MB-231 breast) | growth (RXF 393 renal) | growth (SF-268 CNS) [%] | growth (SF-295 CNS) | growth (SF-539 CNS) | growth (UACC-257 melanoma) | growth (M14 melanoma)
1 | COC(=O)c1c(C)nc(C)c2c1C(=O)C(Br)=C(NCCN1CCOCC1)C2=O | 89 | 107% | 96.2% | 133% | 88.6% | 118% | 102% | 98.6% | 101% | 56.5% | 112 | 97.4% | 37% | 112% | 106% | 95.3 | 95.8% | 107% | 87.5% | 87.8%
2 | O=C(Nc1ccc(Cl)cc1)C1=NCCCCN1 | 92 | 84.7% | 83.5% | 70.7% | 86.3% | 89.9% | 82.6% | 92.6% | 99.9% | 99.6% | 84.1 | 42.3% | 96.7% | 97.9% | 106% | 77.7 | 93.4% | 95.8% | 99.7% | 75.7%
3 | CCOc1ccccc1NC(=O)CCC(=O)OC | 109 | 101% | 96.5% | 94.8% | 108% | 110% | 81.9% | 108% | 91.1% | 103% | 107 | 108% | 72.9% | 107% | 109% | 96.9 | 104% | 97.4% | 123% | 100%
4 | CC/C(=C(/c1ccc(Cl)cc1)c1ccc(OCCN(CC)CC)cc1)c1ccc(OC)cc1 | 48.7 | 80.5% | 66.9% | 89.2% | 16.6% | 51.7% | 66.6% | 48.8% | 49.5% | 22.2% | 74.4 | -18% (active) | 68.2% | 71.8% | 45% | 79.3 | 36.9% | 62.3% | 64.9% | 34.5%
5 | CC1(C)C2=C(C(=O)N1Cc1ccccc1)C(c1ccco1)N(C(=O)C1CCC1)CCN2 (stereo not given) | 95.8 | 116% | 107% | 103% | 106% | 115% | 93.8% | 75.8% | 99.5% | 112% | 110 | 110% | 105% | 95.5% | 136% | 96.5 | 108% | 101% | 95.6% | 103%
6 | O=CN1N=C(c2cccc(Nc3ccncc3)c2)CC1c1ccc2c(c1)OCO2 (stereo not given) | 89.7 | 85.7% | 99.4% | 80.2% | 105% | 73.4% | 83.3% | 83.8% | 95.3% | 113% | 104 | 64.7% | 86.7% | 103% | 100% | 91.9 | 91.9% | 95.3% | 80.1% | 96.4%
7 | O=C1NCCS(=O)(=O)/C1=C\C=C\c1cccc(C(F)(F)F)c1 | 22.3 | 31.6% | 63.4% | 35.8% | 50.1% | 100% | 16.9% | 39.4% | 20.1% | 25.2% | 29.4 | 17.3% | 29.9% | 49.1% | 35.5% | 28.6 | 82.7% | 10.6% | 38.6% | 7.1% (active)
8 | CC1=C(C(=O)OCc2ccccc2)C(c2ccc3c(c2)OCO3)n2c(nc3ccccc32)N1 (stereo not given) | 49.3 | 58.2% | 47% | 44.2% | 6.62% (active) | 78.5% | 26.3% | 47.1% | 43.1% | 37.2% | 53.5 | 13.8% | 39.7% | 68.6% | 53.2% | 59.6 | 20.4% | 9.94% (active) | 60.4% | 28.1%
9 | CSc1nc(N)c2c(n1)NC(c1ccccc1)C1CCc3ccccc3C1=N2 (stereo not given) | 39.4 | 77.6% | 112% | 64.4% | 57.3% | 51.2% | 45.9% | 72.2% | 69.2% | 78.6% | 74.5 | 47.7% | 113% | 71.9% | 84.4% | 60.1 | 41.7% | 102% | 88.7% | 55.7%
10 | Oc1c(Cl)cc(Cl)c2ccc(CN3CCNCC3)nc12 | 52.7 | 61.6% | 58.1% | 29.3% | 31.8% | 54.1% | 67.8% | 30.8% | 49.2% | 102% | 50.8 | 19% | 67.9% | 59.3% | 60.3% | 39.9 | 39.4% | 58.3% | 70.9% | 47.7%
11 | O=C(N/N=C/c1ccccc1Cl)c1ccccc1Nc1ccnc(C(F)(F)F)c1 | 16 | 3.35% (active) | 6.53% (active) | 1.91% (active) | 3.5% (active) | -17.1% (active) | -20.5% (active) | 7.28% (active) | -30.4% (active) | -38% (active) | 29.4 | 4.98% (active) | 5.72% (active) | -17.1% (active) | -13.4% (active) | 14.1 | -41.1% (active) | 4.39% (active) | -2.5% (active) | 23.1%
12 | Cc1ccc(C(F)(F)F)cc1N1CCN(C(=O)[C@H]2C[C@H]2c2ccc(C(F)(F)F)nc2)CC1 | 95.5 | 84.3% | 99.1% | 97.7% | 106% | 60.5% | 72% | 81.5% | 93% | 91.6% | 105 | 78.1% | 94% | 91.3% | 92.8% | 91.3 | 94.7% | 88.6% | 92.7% | 97.5%
13 | COc1ccc(NC(=O)CSc2oc(-c3ccccc3)nc2S(=O)(=O)c2ccc(Cl)cc2)c(OC)c1 | 73 | 1.45% (active) | 83% | 51% | 44.7% | 39.6% | 41.4% | 49.2% | 35.7% | 82.4% | 83.1 | 67.4% | 57.6% | 47.5% | 16.3% | 47.1 | 53.6% | 0.354% (active) | 40.7% | 77.3%
14 | C#CCOC(=O)C(N)CSSCC(N)C(=O)O (stereo not given) | 103 | 112% | 91.2% | 94.9% | 90.4% | 97.5% | 86.1% | 98.2% | 100% | 104% | 119 | 108% | 95.6% | 105% | 114% | 100 | 103% | 90.8% | 104% | 100%
15 | CC(=O)CC(=O)c1ccccc1.[Cu+2] | 97.1 | 114% | 105% | 119% | 110% | 120% | 97.5% | 104% | 107% | 116% | 98.4 | 99% | 95.2% | 96.5% | 125% | 118 | 105% | 105% | 102% | 107%
